# Results as given in paper PMC11062922 (Nature Chemical Biology, 2023).
# Where two headings read alike, the source gives them in different places.
# Experiments:
# [1] = tested on: PKN1; conditions: read-out: apparent Kd, n = 1
# [2] = tested on: PLK4; conditions: read-out: apparent Kd, n = 1
substance,measurement,setting,value
Lestaurtinib,potency estimated from few doses,"[1]; compound concentrations:100 nM and 1000 nM (sheet 'Lestaurtinib' of Supplementary Table 1),run:Lestaurtinib_02624_R2,Plate:MR020",430 nM
same,potency estimated from few doses,"[1]; compound concentrations:100 nM and 1000 nM (sheet 'Lestaurtinib' of Supplementary Table 1),run:Lestaurtinib_02624_R3,Plate:MR020",513 nM
same,potency estimated from few doses,"[1]; compound concentrations:100 nM and 1000 nM (sheet 'Lestaurtinib' of Supplementary Table 1),run:Lestaurtinib_02724_R1,Plate:MR021",487 nM
same,potency estimated from few doses,"[1]; compound concentrations:100 nM and 1000 nM (sheet 'Lestaurtinib' of Supplementary Table 1),run:Lestaurtinib_02724_R2,Plate:MR021",386 nM
same,potency estimated from few doses,"[1]; compound concentrations:100 nM and 1000 nM (sheet 'Lestaurtinib' of Supplementary Table 1),run:Lestaurtinib_02741_R3,Plate:MR023",518 nM
same,potency estimated from few doses,"[1]; compound concentrations:100 nM and 1000 nM (sheet 'Lestaurtinib' of Supplementary Table 1),run:Lestaurtinib_02748_R1,Plate:MR024",418 nM
same,potency estimated from few doses,"[1]; compound concentrations:100 nM and 1000 nM (sheet 'Lestaurtinib' of Supplementary Table 1),run:Lestaurtinib_02748_R2,Plate:MR024",511 nM
same,potency estimated from few doses,"[1]; compound concentrations:100 nM and 1000 nM (sheet 'Lestaurtinib' of Supplementary Table 1),run:Lestaurtinib_02748_R3,Plate:MR024",440 nM
same,potency estimated from few doses,"[1]; compound concentrations:100 nM and 1000 nM (sheet 'Lestaurtinib' of Supplementary Table 1),run:Lestaurtinib_02752_R1,Plate:MR025",489 nM
same,potency estimated from few doses,"[1]; compound concentrations:100 nM and 1000 nM (sheet 'Lestaurtinib' of Supplementary Table 1),run:Lestaurtinib_02752_R2,Plate:MR025",414 nM
same,potency estimated from few doses,"[1]; compound concentrations:100 nM and 1000 nM (sheet 'Lestaurtinib' of Supplementary Table 1),run:Lestaurtinib_02752_R3,Plate:MR025",448 nM
same,potency estimated from few doses,"[1]; compound concentrations:100 nM and 1000 nM (sheet 'Lestaurtinib' of Supplementary Table 1),run:Lestaurtinib_02765_R1,Plate:MR026",524 nM
same,potency estimated from few doses,"[1]; compound concentrations:100 nM and 1000 nM (sheet 'Lestaurtinib' of Supplementary Table 1),run:Lestaurtinib_02765_R3,Plate:MR026",568 nM
same,potency estimated from few doses,"[1]; compound concentrations:100 nM and 1000 nM (sheet 'Lestaurtinib' of Supplementary Table 1),run:Lestaurtinib_02766_R1,Plate:MR027",532 nM
same,potency estimated from few doses,"[1]; compound concentrations:100 nM and 1000 nM (sheet 'Lestaurtinib' of Supplementary Table 1),run:Lestaurtinib_02766_R2,Plate:MR027",582 nM
same,potency estimated from few doses,"[1]; compound concentrations:100 nM and 1000 nM (sheet 'Lestaurtinib' of Supplementary Table 1),run:Lestaurtinib_02766_R3,Plate:MR027",483 nM
same,potency estimated from few doses,"[1]; compound concentrations:100 nM and 1000 nM (sheet 'Lestaurtinib' of Supplementary Table 1),run:Lestaurtinib_02768_R1,Plate:MR028",403 nM
same,potency estimated from few doses,"[1]; compound concentrations:100 nM and 1000 nM (sheet 'Lestaurtinib' of Supplementary Table 1),run:Lestaurtinib_02768_R2,Plate:MR028",488 nM
same,potency estimated from few doses,"[1]; compound concentrations:100 nM and 1000 nM (sheet 'Lestaurtinib' of Supplementary Table 1),run:Lestaurtinib_02768_R3,Plate:MR028",424 nM
same,potency estimated from few doses,"[1]; compound concentrations:100 nM and 1000 nM (sheet 'Lestaurtinib' of Supplementary Table 1),run:Lestaurtinib_02795_R1,Plate:MR022",453 nM
same,potency estimated from few doses,"[1]; compound concentrations:100 nM and 1000 nM (sheet 'Lestaurtinib' of Supplementary Table 1),run:Lestaurtinib_02795_R2,Plate:MR022",443 nM
same,potency estimated from few doses,"[1]; compound concentrations:100 nM and 1000 nM (sheet 'Lestaurtinib' of Supplementary Table 1),run:Lestaurtinib_02795_R3,Plate:MR022",422 nM
same,potency estimated from few doses,"[1]; compound concentrations:100 nM and 1000 nM (sheet 'Lestaurtinib' of Supplementary Table 1),run:Lestaurtinib_02802_R1,Plate:MR029",473 nM
same,potency estimated from few doses,"[1]; compound concentrations:100 nM and 1000 nM (sheet 'Lestaurtinib' of Supplementary Table 1),run:Lestaurtinib_02802_R2,Plate:MR029",433 nM
same,potency estimated from few doses,"[1]; compound concentrations:100 nM and 1000 nM (sheet 'Lestaurtinib' of Supplementary Table 1),run:Lestaurtinib_02802_R3,Plate:MR029",181 nM
same,potency estimated from few doses,"[1]; compound concentrations:100 nM and 1000 nM (sheet 'Lestaurtinib' of Supplementary Table 1),run:Lestaurtinib_03172_R1,Plate:MR031",435 nM
same,potency estimated from few doses,"[1]; compound concentrations:100 nM and 1000 nM (sheet 'Lestaurtinib' of Supplementary Table 1),run:Lestaurtinib_03172_R3,Plate:MR031",358 nM
same,potency estimated from few doses,"[1]; compound concentrations:100 nM and 1000 nM (sheet 'Lestaurtinib' of Supplementary Table 1),run:Lestaurtinib_03252_R2,Plate:MR032",94.9 nM
same,potency estimated from few doses,"[1]; compound concentrations:100 nM and 1000 nM (sheet 'Lestaurtinib' of Supplementary Table 1),run:Lestaurtinib_03260_R1,Plate:MR033",514 nM
same,potency estimated from few doses,"[1]; compound concentrations:100 nM and 1000 nM (sheet 'Lestaurtinib' of Supplementary Table 1),run:Lestaurtinib_03260_R2,Plate:MR033",559 nM
same,potency estimated from few doses,"[1]; compound concentrations:100 nM and 1000 nM (sheet 'Lestaurtinib' of Supplementary Table 1),run:Lestaurtinib_03260_R3,Plate:MR033",518 nM
same,potency estimated from few doses,"[2]; compound concentrations:100 nM and 1000 nM (sheet 'Lestaurtinib' of Supplementary Table 1),run:Lestaurtinib_02339_R1,Plate:MR001",80.5 nM
same,potency estimated from few doses,"[2]; compound concentrations:100 nM and 1000 nM (sheet 'Lestaurtinib' of Supplementary Table 1),run:Lestaurtinib_02339_R2,Plate:MR001",64.4 nM
same,potency estimated from few doses,"[2]; compound concentrations:100 nM and 1000 nM (sheet 'Lestaurtinib' of Supplementary Table 1),run:Lestaurtinib_02339_R3,Plate:MR001",51.7 nM
same,potency estimated from few doses,"[2]; compound concentrations:100 nM and 1000 nM (sheet 'Lestaurtinib' of Supplementary Table 1),run:Lestaurtinib_02364_R2,Plate:MR002",202 nM
same,potency estimated from few doses,"[2]; compound concentrations:100 nM and 1000 nM (sheet 'Lestaurtinib' of Supplementary Table 1),run:Lestaurtinib_02367_R1,Plate:MR003",62.3 nM
same,potency estimated from few doses,"[2]; compound concentrations:100 nM and 1000 nM (sheet 'Lestaurtinib' of Supplementary Table 1),run:Lestaurtinib_02367_R2,Plate:MR003",75.5 nM
same,potency estimated from few doses,"[2]; compound concentrations:100 nM and 1000 nM (sheet 'Lestaurtinib' of Supplementary Table 1),run:Lestaurtinib_02381_R1,Plate:MR004",71 nM
same,potency estimated from few doses,"[2]; compound concentrations:100 nM and 1000 nM (sheet 'Lestaurtinib' of Supplementary Table 1),run:Lestaurtinib_02381_R2,Plate:MR004",73.6 nM
same,potency estimated from few doses,"[2]; compound concentrations:100 nM and 1000 nM (sheet 'Lestaurtinib' of Supplementary Table 1),run:Lestaurtinib_02381_R3,Plate:MR004",93.7 nM
same,potency estimated from few doses,"[2]; compound concentrations:100 nM and 1000 nM (sheet 'Lestaurtinib' of Supplementary Table 1),run:Lestaurtinib_02407_R1,Plate:MR005",45.6 nM
same,potency estimated from few doses,"[2]; compound concentrations:100 nM and 1000 nM (sheet 'Lestaurtinib' of Supplementary Table 1),run:Lestaurtinib_02407_R2,Plate:MR005",39.3 nM
same,potency estimated from few doses,"[2]; compound concentrations:100 nM and 1000 nM (sheet 'Lestaurtinib' of Supplementary Table 1),run:Lestaurtinib_02407_R3,Plate:MR005",47.3 nM
